# Records with an inconclusive call do not appear. Entries that show only a call come without a potency. Active and inactive are the calls of the source. Unless noted, the call rests on the fitted dose curve; in most records, active means well fitted curve in the direction sought with a large enough effect; inconclusive means small, poorly fitted or top-dose-only effect, or another doubt; inactive means no such curve, though single readings can be large; an effect the other way counts as inactive or inconclusive.
# Columns and labels:
# [1] = qHTS for Inhibitors of Plasmodium falciparum (CP250) proliferation (AID 504320)
# In short: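 Erythrocytes infected with P. falciparum line (0.3% parasitemia, 2.5% hematocrit final) incubated with compounds 72 h at 37 °C, 5% CO2; SYBR Green lysis buffer added, fluorescence read next day. Normalized to 0.29 uM artemisinin and DMSO.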
# [2] = target: Atrial natriuretic peptide receptor 1 (Homo sapiens) (UniProt P16066); assay: Natriuretic polypeptide receptor (hNpr1) antagonism - Pilot CMLD screen (AID 1347052; calls by dose curve;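 further: HEK293 cells with hNpr1 stimulated by hNppA peptide at 0.1 nM; cGMP level read as GloSensor luciferase luminescence after agonist stimulation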)
# [3] = target: Cytochrome P450 3A4 (Homo sapiens) (UniProt P08684); assay: qHTS Assay for Inhibitors and Substrates of Cytochrome P450 3A4 (AID 884); further: nearly all actives have a fitted effect of over 50% in size
# In short: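 20 nM human CYP3A4 with 25 uM Luciferin-PPXE (at KM) in 200 mM KPO4, preincubated 10 min with compound; NADPH regeneration started a 60 min RT reaction. Luciferin detected by luminescence, normalized to 57 uM ketoconazole as full inhibition.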
# [4] = Confirmation and Secondary Assay for Modulators of Hemoglobin Beta Chain Splicing at IVS2 654 locus (AID 910);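 further: HeLa cells stably carrying EGFP split by mutant beta-globin IVS2-654 intron; per-well total GFP intensity by laser scanning cytometry after 2-day treatment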
# In short: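 Readout: per-well total peak green fluorescence (488 nm ex, 500–520 nm em) from objects 5–250 µm, reflecting correct splicing of an EGFP-654 reporter. Compounds were applied for 2 days at 37 °C to overnight-plated HeLa EGFP-654 cells; controls were DMSO and 500 nM IVS2-654 PNA.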
# [5] = Confirmation and Secondary Assay for Modulators of Hemoglobin Beta Chain Splicing at IVS2 705 locus (AID 930);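 further: HeLa cells stably expressing the EGFP-705 splicing reporter; GFP fluorescence per well restored by corrected splicing of the IVS2-705 intron in EGFP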
# In short: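 Splice-correction reporter: EGFP cDNA split by beta-globin intron 2 bearing the 705 mutation, stably in HeLa. Compound incubation 2 days, 37C; fluorescent objects 5-250 µm summed per well.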
# [6] = qHTS Assay for Lipid Storage Modulators (AID 1519; calls by dose curve); conditions: Drosophila S3 cells, BODIPY lipid droplet/cell ratio, laser cytometry, cells loaded with oleic acid
# In short: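 Cells seeded at 5,000 per well were treated with compounds over a concentration series and loaded with oleic acid (400 uM, as added). Lipid droplet fluorescence (488 nm excitation, 500-530 nm channel) was read by laser-scanning cytometry and normalized to 20 uM Triacsin C.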
# [7] = target: Furin (Homo sapiens) (UniProt P09958); assay: Furin counterscreen qHTS for Zika virus inhibitors (AID 1347149); further: nearly all actives have a fitted effect of over 70% in size; further: potency means the concentration at half of the fitted maximal effect;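 on activity change, negative = inhibition: purified recombinant full-length human furin enzyme at 5 nM; fluorescence gain from furin cutting a BOC-RVRR-AMC peptide substrate over 15 min; top concentration of the series differs between compounds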
# In short: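 Fluorogenic cleavage of BOC-RVRR-AMC (2 microM final, Km ~15 µM) was monitored (ex 340, em 450 nm) at 37C after 15 min RT preincubation of 5 nM furin with compounds in HEPES pH 7.0 buffer with CaCl2 and Triton X-100. Percent inhibition was fitted to a 4-parameter Hill curve.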
# [8] = tested on: Zika virus NS2B-NS3 protease (unlinked); assay: Optimization of GU AMC qHTS for Zika virus inhibitors: Unlinked NS2B-NS3 protease assay (AID 1347151); further: nearly all actives have a fitted effect of over 80% in size
# In short: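 Noncovalent complex of NS2B hydrophilic domain and NS3 protease domain, 25 nM final, in 10 mM Tris-HCl pH 8.0, 0.01% Tween 20. AMC fluorescence change over 15 min at room temperature was fitted to a 4-parameter Hill equation.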
# [9] = Vero cells viability qHTS for Zika virus inhibitors (AID 1347167)
# In short: (§1)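 Compounds were tested in concentration series on cells grown in DMEM containing 4% FBS. After 24 to 48 hours, cellular ATP was measured by luminescence with CellTiter Glo.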
# [10] = Tertiary RLuc qRT-PCR qHTS assay for Zika virus inhibitors (AID 1347169); further: nearly all actives have a fitted effect of over 55% in size; further: potency means the concentration at half of the fitted maximal effect; on activity change, negative = inhibition: top concentration of the series differs between compounds
# In short: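 Vero cells (1,000 per well) plated overnight at 37 degrees C, treated with compound in DMSO, then infected with recombinant ZIKV-RLuc (Cambodian) at MOI 1-2 for 48-72 hrs. Live-cell Renilla luciferase substrate added; luminescence read after 1-1.5 hrs.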
# [11] = tested on: Zika virus NS2B-NS3 protease (linked construct); assay: Confirmatory screen NINDS AMC qHTS for Zika virus inhibitors (AID 1347152); further: nearly all actives have a fitted effect of over 70% in size; further: potency means the concentration at half of the fitted maximal effect;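 on activity change, negative = inhibition: AMC fluorescence gain from cleaved Bz-Nle-KRR-AMC substrate over 15 min; top concentration of the series differs between compounds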
# In short: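 Purified NS2B-NS3 protease with NS2B hydrophilic domain linked to NS3 protease domain by flexible linker, 1 nM final in 10 mM Tris-HCl pH 8.0, 0.01% Tween 20. Compounds preincubated 15 min, room temperature; Bz-Nle-KRR-AMC 10 microM (Km 18.3 µM); 15-min fluorescence change, 4-parameter Hill fit.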
# [12] = tested on: Zika virus NS2B-NS3 protease (unlinked complex); assay: Confirmatory screen GU AMC qHTS for Zika virus inhibitors (AID 1347153); further: nearly all actives have a fitted effect of over 70% in size
# In short: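 Compounds were preincubated 15 min at room temperature with 25 nM noncovalent NS2B-NS3 protease at pH 8.0; AMC substrate added at 10 microM and 15-min fluorescence gain (340/450 nm) converted to percent inhibition, fitted 4-parameter.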
# [13] = tested on: Zika virus NS2B-NS3 protease (linked construct); assay: 384 well plate NINDS Rhodamine confirmatory qHTS for Zika virus inhibitors (AID 1347164);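 further: fluorescence from protease cleavage of Ac-LKRR-rhodamine 110 substrate; nearly all actives have a fitted effect of over 65% in size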; further: potency means the concentration at half of the fitted maximal effect; on activity change, negative = inhibition: top concentration of the series differs between compounds
# In short: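 Linked protease at a final 5 nM, 30 nM or 60 nM was preincubated ~15 min with compounds, then given 10 microM Ac-LKRR-Rhodamine 110. Fluorescence (ex 485/em 538 nm) after 25 min in the dark at room temperature.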
# [14] = HepG2 cells viability qHTS for Zika virus inhibitors (AID 1347168)
# In short: as §1
# [15] = ZIKV-mCherry secondary qHTS for Zika virus inhibitors (AID 1347158); further: top concentration of the series differs between compounds
# In short: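 Vero, 5,000 cells/well, o/n 37 °C; cpd pin-transferred in DMSO; ZIKV-mCherry MOI 1, 48-72 h 37 °C; 32% PFA stock fix, Hoechst; imaged 10x DAPI/mCherry; mCherry+ threshold 450 RFU; % infection.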
# [16] = tested on: Zika virus NS2B-NS3 protease (linked); assay: 384 well plate NINDS AMC confirmatory qHTS for Zika virus inhibitors (AID 1347163); further: nearly all actives have a fitted effect of over 50% in size; further: potency means the concentration at half of the fitted maximal effect;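 on activity change, negative = inhibition: linked protease at 5 30 or 60 nM final depending on run; fluorescence of AMC released from Ac-VKTGKR-AMC peptide cleaved by the protease; top concentration of the series differs between compounds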
# In short: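 Linked NS2B-NS3 protease (final 5 nM, 30 nM or 60 nM) was preincubated with compounds (final up to 1 mM) for ~15 minutes. Ac-VKTGKR-AMC substrate (final 30 microM) then reacted for 25 minutes at room temperature in the dark. Fluorescence (ex 355/em 460 nm) was normalized to no-enzyme and no-inhibitor controls.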
# [17] = target: Glucocorticoid receptor (Homo sapiens) (UniProt P04150); assay: GR-GFP Redistribution (AID 450;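 active means compounds whose dose series gives a full or clear partial fitted curve of increased nuclear translocation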; further: potency means the concentration at half of the fitted maximal effect); conditions: U2OS GR-GFP nuclear translocation, laser cytometry, 2 h
# [18] = target: Glucocorticoid receptor (Homo sapiens) (UniProt P04150); assay: GR-EFC Redistribution (AID 451; calls by dose curve; further: potency means the concentration at half of the fitted maximal effect); conditions: CHO-K1 GR-EFC translocation, beta-gal luminescence, 2 h
# In short: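 Translocation of GR-ED fusion to nuclear EA restores b-gal, read by luminescence after 1 h room-temperature detection. Engineered CHO-K1 biosensor cells, 1,000/well, exposed 2 h at 37 C to titrations up to 46 uM final.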
# [19] = target: Mitogen-activated protein kinase 10 (Mus musculus) (UniProt Q61831); assay: JNK3 AlphaScreen Assay (AID 530; active means well fitted curve in either direction with a large enough effect, not every such curve was filed as active;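 further: kinase came from lysate of stimulated human HepG2 cells; signal reports phosphorylation of biotinylated GST-cJun 1-79 at Ser73 with 10 µM ATP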)
# In short: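 Compound titrations were preincubated 15 minutes at room temperature with substrate, antibody and pre-activated JNK3-containing HepG2 lysate. Reactions were started with 10 uM ATP and stopped with EDTA-containing bead buffer for AlphaScreen detection.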
# [20] = target: 3',5'-cyclic-AMP phosphodiesterase 4B (Homo sapiens) (UniProt Q07343); assay: qHTS Assay for Inhibitors of PDE-IV (AID 607; active means well fitted activation curve with a large enough effect in the main read-out, with a control signal flat, not every such curve was filed as active)
# In short: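 Cell-based read-out of cAMP via a modified cyclic nucleotide-gated channel and membrane potential dye (535/590 nm) in HEK293 cells expressing PDE4 endogenously. Compounds tested up to 22.9 uM final; 100 uM RO 20-1724 reference.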
# [21] = target: Ubiquitin carboxyl-terminal hydrolase 1 (Homo sapiens) (UniProt O94782); assay: Inhibitors of USP1/UAF1: Pilot qHTS (AID 504865); further: potency means the concentration at half of the fitted maximal effect; nearly all actives have a fitted effect of over 35% in size
# In short: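 USP1/UAF1 complex (1nM) preincubated with compound 15 min at room temperature, then Ub-Rho substrate (150nM final) added. Fluorescence read kinetically at 480/540 nm, 6 reads every 60 seconds. Buffer: 50mM HEPES pH 7.8, 0.5mM EDTA, 0.1 mg/ml BSA, 1mM TCEP, 0.01% Tween-20.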
# [22] = target: DNA dC->dU-editing enzyme APOBEC-3G (Homo sapiens) (UniProt Q9HC16); assay: qHTS for inhibitors of Vif-A3G interactions: Validation (AID 588379)
# In short: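 HeLa cells stably expressing Vif and A3G-eYFP, 700 cells/well, incubated overnight at 37 deg C, then exposed to compound overnight at 37 deg C. Inhibition of Vif-mediated degradation read as increased yellow fluorescence (Ex 488/Em 500-530) by laser-scanning cytometry.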
# [23] = tested on: Zika virus NS2B-NS3 protease; assay: Primary screen GU AMC qHTS for Zika virus inhibitors (AID 1347154); further: potency means the concentration at half of the fitted maximal effect; nearly all actives have a fitted effect of over 70% in size
# In short: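 Fluorogenic AMC-substrate cleavage by noncovalent NS2B-NS3 protease complex (25 nM, pH 8.0 Tris buffer with Tween 20) followed for 15 minutes at room temperature (~20% conversion). Percent inhibition from ex340/em450 signal change, fitted by 4-parameter Hill equation.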
# [24] = Confirmatory screen NINDS Rhodamine qHTS for Zika virus inhibitors (AID 1347161); further: potency means the concentration at half of the fitted maximal effect; nearly all actives have a fitted effect of over 60% in size
# In short: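 Purified linked NS2B-NS3 protease (NS2B hydrophilic domain joined to NS3 protease by flexible linker), 25 nM in 10 mM Tris-HCl pH 8.0, 0.01% Tween 20. Compounds titrated, 15 min preincubation at room temperature; 1.5 microM Rhodamine110 substrate, FITC fluorescence change over 15 min.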
# [25] = Primary qHTS for small molecule stabilizers of the endoplasmic reticulum resident proteome: Secreted ER Calcium Modulated Protein (SERCaMP) assay (AID 1508630)
# In short: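 GLuc-SERCaMP-expressing SH-SY5Y cells, pretreated 16 h with compound, are challenged with thapsigargin to empty ER calcium stores; after 4 h, coelenterazine is added directly to the medium and luminescence is imaged.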
# [26] = target: Rap guanine nucleotide exchange factor 3 (Homo sapiens) (UniProt O95398); assay: Confirmatory qHTS for antagonist of cAMP-regulated guanine nucleotide exchange factor 3 (EPAC1) (AID 1645880); further: potency means the concentration at half of the fitted maximal effect; nearly all actives have a fitted effect of over 55% in size
# In short: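 Nucleotide exchange uses 100 nM EPAC1, 250 nM RAP1B-BODIPY-GDP and 50 uM GDP, with compounds in a concentration-titration series. After 5 min at room temperature, fluorescence (480 nm ex/540 nm em) is read every 5 min for 30 min. Data are normalized to control ATA and DMSO.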
# [27] = target: Rap guanine nucleotide exchange factor 3 (Homo sapiens) (UniProt O95398); assay: Confirmatory qHTS for agonist of cAMP-regulated guanine nucleotide exchange factor 3 (EPAC1) (AID 1645881);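 further: EPAC1 catalysed release of BODIPY-GDP from Rap1B seen as fluorescence loss; nearly all actives have a fitted effect of over 75% in size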
# [28] = target: Rap guanine nucleotide exchange factor 4 (Homo sapiens) (UniProt Q8WZA2); assay: Confirmatory qHTS for agonist of cAMP-regulated guanine nucleotide exchange factor 4 (EPAC2) (AID 1645884);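 further: nucleotide exchange releases bodipy-GDP from Rap1 and this lowers its fluorescence; nearly all actives have a fitted effect of over 65% in size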
# [29] = target: Rap guanine nucleotide exchange factor 4 (Homo sapiens) (UniProt Q8WZA2); assay: Confirmatory qHTS for antagonist of cAMP-regulated guanine nucleotide exchange factor 4 (EPAC2) (AID 1645885); further: potency means the concentration at half of the fitted maximal effect; nearly all actives have a fitted effect of over 25% in size
# Furin (Homo sapiens), sequence (P09958 whole entry, looked up): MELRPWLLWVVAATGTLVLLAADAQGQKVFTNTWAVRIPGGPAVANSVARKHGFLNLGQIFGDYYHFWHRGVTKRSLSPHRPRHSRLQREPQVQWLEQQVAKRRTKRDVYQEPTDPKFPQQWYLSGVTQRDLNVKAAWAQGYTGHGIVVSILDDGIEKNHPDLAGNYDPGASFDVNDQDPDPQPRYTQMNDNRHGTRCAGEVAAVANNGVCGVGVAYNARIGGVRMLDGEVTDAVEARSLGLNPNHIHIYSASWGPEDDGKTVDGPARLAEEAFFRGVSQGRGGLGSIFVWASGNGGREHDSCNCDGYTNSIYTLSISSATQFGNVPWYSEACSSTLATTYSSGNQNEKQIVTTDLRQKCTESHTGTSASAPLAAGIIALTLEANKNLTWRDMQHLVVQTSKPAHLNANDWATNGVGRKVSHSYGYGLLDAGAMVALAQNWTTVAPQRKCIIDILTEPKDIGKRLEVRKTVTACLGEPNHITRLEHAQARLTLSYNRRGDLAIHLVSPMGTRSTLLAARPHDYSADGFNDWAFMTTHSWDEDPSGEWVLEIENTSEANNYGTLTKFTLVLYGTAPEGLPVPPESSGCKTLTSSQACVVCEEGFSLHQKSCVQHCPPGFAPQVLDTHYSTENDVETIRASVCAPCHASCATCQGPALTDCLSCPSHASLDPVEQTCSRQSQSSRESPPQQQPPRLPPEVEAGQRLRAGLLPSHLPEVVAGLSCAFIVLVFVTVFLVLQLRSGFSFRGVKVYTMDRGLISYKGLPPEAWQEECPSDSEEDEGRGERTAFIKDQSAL
# Rap guanine nucleotide exchange factor 3 (Homo sapiens), sequence (O95398 whole entry, looked up): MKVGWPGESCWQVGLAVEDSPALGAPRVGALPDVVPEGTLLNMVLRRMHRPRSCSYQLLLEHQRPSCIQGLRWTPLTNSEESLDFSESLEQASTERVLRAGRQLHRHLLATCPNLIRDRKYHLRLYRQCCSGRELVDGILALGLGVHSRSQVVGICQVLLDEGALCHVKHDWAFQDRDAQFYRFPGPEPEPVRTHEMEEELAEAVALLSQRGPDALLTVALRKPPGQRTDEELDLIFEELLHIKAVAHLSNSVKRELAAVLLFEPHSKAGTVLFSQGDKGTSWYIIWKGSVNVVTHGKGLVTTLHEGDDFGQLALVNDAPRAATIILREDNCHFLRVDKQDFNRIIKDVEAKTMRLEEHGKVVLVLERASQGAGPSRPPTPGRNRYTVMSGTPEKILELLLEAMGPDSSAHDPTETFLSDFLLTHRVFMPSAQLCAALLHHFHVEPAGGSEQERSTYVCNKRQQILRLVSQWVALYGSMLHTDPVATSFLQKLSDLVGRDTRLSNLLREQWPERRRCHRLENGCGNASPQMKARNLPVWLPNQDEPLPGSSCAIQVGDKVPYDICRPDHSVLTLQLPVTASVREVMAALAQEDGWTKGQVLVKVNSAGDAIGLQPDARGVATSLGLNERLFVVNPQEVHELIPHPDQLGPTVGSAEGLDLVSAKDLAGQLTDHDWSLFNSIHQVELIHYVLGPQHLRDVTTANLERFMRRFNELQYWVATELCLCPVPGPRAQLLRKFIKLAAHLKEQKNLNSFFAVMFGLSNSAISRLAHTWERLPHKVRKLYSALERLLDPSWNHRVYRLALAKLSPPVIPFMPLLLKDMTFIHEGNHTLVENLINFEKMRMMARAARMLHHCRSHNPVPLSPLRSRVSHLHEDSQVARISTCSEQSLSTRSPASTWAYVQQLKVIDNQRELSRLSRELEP
# Rap guanine nucleotide exchange factor 4 (Homo sapiens), sequence (Q8WZA2 whole entry, looked up): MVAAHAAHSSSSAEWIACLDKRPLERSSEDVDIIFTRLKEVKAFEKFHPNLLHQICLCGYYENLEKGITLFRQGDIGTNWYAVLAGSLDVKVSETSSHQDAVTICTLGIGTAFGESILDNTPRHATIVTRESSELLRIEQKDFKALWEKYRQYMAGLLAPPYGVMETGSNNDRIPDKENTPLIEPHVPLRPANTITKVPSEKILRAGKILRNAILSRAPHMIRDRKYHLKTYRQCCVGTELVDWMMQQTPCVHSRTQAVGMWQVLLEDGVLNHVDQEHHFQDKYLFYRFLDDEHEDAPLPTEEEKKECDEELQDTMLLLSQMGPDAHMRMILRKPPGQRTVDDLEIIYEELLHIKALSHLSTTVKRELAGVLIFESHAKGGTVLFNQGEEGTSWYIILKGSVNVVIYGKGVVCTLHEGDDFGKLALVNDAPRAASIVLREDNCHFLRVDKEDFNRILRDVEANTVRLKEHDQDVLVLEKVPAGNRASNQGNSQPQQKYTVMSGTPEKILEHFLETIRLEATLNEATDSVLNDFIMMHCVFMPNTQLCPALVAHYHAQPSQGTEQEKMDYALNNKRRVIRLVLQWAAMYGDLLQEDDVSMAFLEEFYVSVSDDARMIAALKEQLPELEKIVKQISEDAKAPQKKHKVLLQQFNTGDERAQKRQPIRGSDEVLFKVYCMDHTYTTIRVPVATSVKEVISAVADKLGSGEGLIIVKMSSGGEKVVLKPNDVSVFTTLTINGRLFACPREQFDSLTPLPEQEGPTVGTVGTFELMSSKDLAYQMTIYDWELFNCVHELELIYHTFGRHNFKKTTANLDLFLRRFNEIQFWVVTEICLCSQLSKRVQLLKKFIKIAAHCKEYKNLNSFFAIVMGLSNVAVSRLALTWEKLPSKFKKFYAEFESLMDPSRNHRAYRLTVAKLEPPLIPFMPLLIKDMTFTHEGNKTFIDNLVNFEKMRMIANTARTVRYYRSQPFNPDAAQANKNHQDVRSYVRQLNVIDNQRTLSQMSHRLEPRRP
# Glucocorticoid receptor (Homo sapiens), sequence (P04150 whole entry, looked up, the tested form may be a part): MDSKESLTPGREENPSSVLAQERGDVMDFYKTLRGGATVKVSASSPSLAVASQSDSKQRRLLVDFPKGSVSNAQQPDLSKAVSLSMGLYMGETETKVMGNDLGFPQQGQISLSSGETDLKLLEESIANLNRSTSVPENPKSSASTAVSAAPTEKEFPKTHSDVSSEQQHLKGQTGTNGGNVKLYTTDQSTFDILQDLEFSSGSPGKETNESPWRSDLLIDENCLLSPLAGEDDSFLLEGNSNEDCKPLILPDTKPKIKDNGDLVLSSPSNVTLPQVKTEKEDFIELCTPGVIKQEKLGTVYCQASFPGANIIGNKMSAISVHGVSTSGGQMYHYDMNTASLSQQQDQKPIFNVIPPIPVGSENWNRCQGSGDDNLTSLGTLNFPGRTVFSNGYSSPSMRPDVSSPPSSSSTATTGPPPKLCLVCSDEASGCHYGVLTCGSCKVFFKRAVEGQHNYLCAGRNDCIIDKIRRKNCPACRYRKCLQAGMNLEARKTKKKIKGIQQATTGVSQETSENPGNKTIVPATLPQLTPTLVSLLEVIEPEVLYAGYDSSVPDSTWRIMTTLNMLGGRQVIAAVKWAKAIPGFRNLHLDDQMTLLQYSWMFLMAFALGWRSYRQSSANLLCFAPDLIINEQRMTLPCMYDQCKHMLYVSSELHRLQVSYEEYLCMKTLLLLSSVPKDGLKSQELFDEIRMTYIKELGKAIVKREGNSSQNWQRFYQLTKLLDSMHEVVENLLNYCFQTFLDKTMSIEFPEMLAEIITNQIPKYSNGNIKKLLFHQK
# Atrial natriuretic peptide receptor 1 (Homo sapiens), sequence (P16066 whole entry, looked up): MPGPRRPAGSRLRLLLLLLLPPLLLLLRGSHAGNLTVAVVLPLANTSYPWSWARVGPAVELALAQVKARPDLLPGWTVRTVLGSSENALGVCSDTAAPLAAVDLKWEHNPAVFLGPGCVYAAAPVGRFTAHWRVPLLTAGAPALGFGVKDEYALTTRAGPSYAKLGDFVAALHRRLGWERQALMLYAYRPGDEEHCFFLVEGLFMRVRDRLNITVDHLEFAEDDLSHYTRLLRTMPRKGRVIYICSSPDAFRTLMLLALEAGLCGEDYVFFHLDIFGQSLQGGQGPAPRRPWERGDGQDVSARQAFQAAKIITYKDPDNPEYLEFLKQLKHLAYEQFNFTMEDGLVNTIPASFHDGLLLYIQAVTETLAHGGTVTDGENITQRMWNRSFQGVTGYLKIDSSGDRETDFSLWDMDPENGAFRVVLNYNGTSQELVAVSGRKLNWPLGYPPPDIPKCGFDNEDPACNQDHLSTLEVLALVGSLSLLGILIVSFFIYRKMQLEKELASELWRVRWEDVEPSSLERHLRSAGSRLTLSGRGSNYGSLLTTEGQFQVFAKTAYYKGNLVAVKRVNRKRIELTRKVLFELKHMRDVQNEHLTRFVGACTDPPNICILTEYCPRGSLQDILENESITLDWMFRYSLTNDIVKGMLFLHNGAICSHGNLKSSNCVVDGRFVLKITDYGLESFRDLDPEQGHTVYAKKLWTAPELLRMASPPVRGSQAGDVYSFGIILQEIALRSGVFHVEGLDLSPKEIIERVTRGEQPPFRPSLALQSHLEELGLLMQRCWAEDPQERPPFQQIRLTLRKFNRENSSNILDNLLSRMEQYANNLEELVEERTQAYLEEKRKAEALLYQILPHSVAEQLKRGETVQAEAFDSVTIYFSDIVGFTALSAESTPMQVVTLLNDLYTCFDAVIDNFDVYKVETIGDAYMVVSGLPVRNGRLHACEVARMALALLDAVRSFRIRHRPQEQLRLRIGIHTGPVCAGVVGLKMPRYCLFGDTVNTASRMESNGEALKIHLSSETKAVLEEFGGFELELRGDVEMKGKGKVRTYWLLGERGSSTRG
# DNA dC->dU-editing enzyme APOBEC-3G (Homo sapiens), sequence (Q9HC16 whole entry, looked up): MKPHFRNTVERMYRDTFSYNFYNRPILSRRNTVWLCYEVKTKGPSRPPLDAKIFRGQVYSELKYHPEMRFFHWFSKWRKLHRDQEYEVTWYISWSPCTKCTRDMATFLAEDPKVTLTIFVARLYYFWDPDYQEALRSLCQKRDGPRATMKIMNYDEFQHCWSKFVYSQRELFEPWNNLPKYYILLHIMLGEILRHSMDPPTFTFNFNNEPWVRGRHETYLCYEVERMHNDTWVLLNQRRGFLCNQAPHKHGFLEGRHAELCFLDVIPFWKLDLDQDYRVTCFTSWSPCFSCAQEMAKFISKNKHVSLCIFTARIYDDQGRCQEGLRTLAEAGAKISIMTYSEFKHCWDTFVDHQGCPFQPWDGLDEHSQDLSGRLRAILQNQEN
compound,measurement,setting,value
COc1ccc2c(c1)[C@@]1(OCCC=C[C@@H]1C)C(=O)N2Cc1ccccc1C(F)(F)F,Potency,[1],inactive
same,Potency,[2],inactive
CC1O[C@@H](O[C@@H]2C(O)C[C@H](O[C@@H]3C(O)C[C@@H](OC4CC[C@@]5(C)C6CC(O)[C@@]7(C)C(C8=CC(=O)OC8)CC[C@@]7(O)C6CC[C@@H]5C4)OC3C)OC2C)CC(O)[C@H]1O (some centres undefined),Potency,[3],inactive
same,outcome,[4],inactive
same,outcome,[5],inactive
same,"activity change, negative = inhibition",[6]; at 57.5 µM (top of the series),7.91% (inactive)
same,max response,[6]; measured here: cell count channel max response,11.2%
same,max response,[6]; measured here: lipid channel max response,22.9%
same,Potency,[7],inactive
same,Potency,[8],inactive
same,Potency,[9],inactive
same,Potency,[10],1.17 µM (active)
O=C(Nc1ccc(Oc2ccccc2)cc1)O[C@@H]1CO[C@H]2[C@@H]1OC[C@@H]2NS(=O)(=O)c1ccc(Cl)cc1,Potency,[7],inactive
same,Potency,[11],inactive
same,Potency,[12],inactive
O=S(=O)(N[C@H]1CO[C@H]2[C@@H]1OC[C@@H]2Nc1nccc(-c2ccc3c(c2)OCO3)n1)c1ccc2ccccc2c1,Potency,[7],55.5 µM (active)
Cc1c(NS(=O)(=O)c2ccccc2)cc(C(C)C)c(O)c1S(=O)(=O)c1ccc(Cl)cc1,Potency,[7],inactive
NC(=O)[C@@H](CCCN=C(N)N)NC(=O)[C@@H](CCCN=C(N)N)NC(=O)[C@@H](CCCN=C(N)N)NC(=O)[C@@H](CCCN=C(N)N)NC(=O)[C@@H](CCCN=C(N)N)NC(=O)[C@H](N)CCCN=C(N)N,Potency,[7],2.51 µM (active)
O=C(O)COc1ccc(-c2nccc3c2C(=O)N(Cc2ccccc2)CC(COc2cccc(C(F)(F)F)c2)O3)cc1 (centres undefined),Potency,[7],inactive
same,Potency,[11],55.5 µM (active)
same,Potency,[12],44.1 µM (active)
same,Potency,[13],35.5 µM (active)
O=C1OC2(c3ccccc31)c1ccc3cc(O)ccc3c1Oc1c2ccc2cc(O)ccc12,Potency,[7],inactive
CCOc1ccc(C2C(=O)N(C3CCCCCC3)CC(=O)N2CCc2ccc(Cl)cc2)cc1OC (centres undefined),Potency,[7],inactive
same,Potency,[8],inactive
same,Potency,[9],inactive
same,Potency,[14],inactive
same,Potency,[10],18.6 µM (active)
Nc1ncnc2c1ncn2[C@@H]1O[C@H](CSCC[C@H](N)C(=O)O)[C@@H](O)[C@H]1O,Potency,[7],inactive
same,Potency,[8],inactive
same,Potency,[15],inactive
same,Potency,[16],inactive
same,Potency,[13],inactive
same,Potency,[9],inactive
same,Potency,[14],inactive
same,Potency,[10],inactive
Cc1cccc(C)c1NS(=O)(=O)c1ccc(NS(=O)(=O)c2ccc3c(c2)OCCO3)cc1,Potency,[7],inactive
same,Potency,[11],inactive
same,Potency,[12],inactive
same,Potency,[16],200 µM (active)
same,Potency,[13],126 µM (active)
O=C(O)c1ccc(-c2cccc(C(F)(F)F)c2)cc1,Potency,[7],inactive
same,Potency,[11],inactive
same,Potency,[12],inactive
same,Potency,[15],inactive
same,Potency,[10],inactive
CC1(COc2ccc(C[C@H]3SC(=O)NC3=O)cc2)CCCCC1,Potency,[17],> 46 µM (inactive)
same,Potency,[18],> 46 µM (inactive)
same,Potency,[19],inactive
same,Potency,[20],inactive
same,Potency,[21],79.4 µM (active)
same,Potency,[22],inactive
same,Potency,[7],inactive
same,Potency,[11],19.2 µM (active)
same,Potency,[12],21.5 µM (active)
same,Potency,[23],11.9 µM (active)
same,Potency,[24],4.4 µM (active)
same,Potency,[9],inactive
same,Potency,[14],inactive
same,Potency,[25],inactive
same,Potency,[26],55.9 µM (active)
same,outcome,[27],inactive
same,outcome,[28],inactive
same,Potency,[29],49.4 µM (active)

# Source: PubChem BioAssay (NCATS)
